# Assay results from PubChem BioAssay.
# Calls of active or inactive are those of the source. Unless noted, how the calls were made is not given here.
# Key:
# [1] = test system: XIP peptide (Xip251-270) binding; assay: XIP fragment 251-270 binding compounds – biochemical, small-molecule microarray, fluorescence 635/667 nm, 0.1 µg/mL protein, primary screen (AID 1182); details: fluorescent protein binding, 635 nm, higher = more signal, called active from +8 up or from −8 down
# XIP peptide (Xip251-270) = assay: compounds binding XIP fragment 251-270 – biochemical, small-molecule microarray, fluorescence 635/667 nm, 0.5 µg/mL protein, primary screen (AID 1183); details: fluorescence 635 nm, higher = more signal
# [2] = blood-stage malaria parasite viability loss – strain 3D7, DAPI fluorescence, 100 nL, primary screen (AID 1184);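 further: parasites grown inside human red blood cells in medium with human serum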; details: P. falciparum 3D7 growth, 3 d, higher = more signal
# [3] = biological target: Homeobox protein Hox-A13 (Mus musculus) (UniProt Q62424); assay: disruptors of Hoxa13 oligonucleotide interaction – biochemical, fluorescence polarization, labeled oligonucleotide, primary screen (AID 1185); details: Hoxa13:DNA binding, 15 min, higher = more signal, called active from +8 up or from −8 down
# [4] = blockers of DNA damage checkpoint Chk1 activation – imaging, HeLa, hydroxyurea, phospho-Chk1 antibody, percent positive cells, primary screen (AID 1186); details: hydroxyurea-induced phospho-Chk1 immunofluorescence imaging, higher = more signal
# [5] = blockers of DNA damage checkpoint Chk1 activation – imaging, HeLa, hydroxyurea, phospho-Chk1 nuclear intensity, primary screen (AID 1187); details: hydroxyurea-induced phospho-Chk1 immunofluorescence imaging, higher = more signal
# Sequence of Homeobox protein Hox-A13 (Mus musculus) (Q62424 whole entry, looked up): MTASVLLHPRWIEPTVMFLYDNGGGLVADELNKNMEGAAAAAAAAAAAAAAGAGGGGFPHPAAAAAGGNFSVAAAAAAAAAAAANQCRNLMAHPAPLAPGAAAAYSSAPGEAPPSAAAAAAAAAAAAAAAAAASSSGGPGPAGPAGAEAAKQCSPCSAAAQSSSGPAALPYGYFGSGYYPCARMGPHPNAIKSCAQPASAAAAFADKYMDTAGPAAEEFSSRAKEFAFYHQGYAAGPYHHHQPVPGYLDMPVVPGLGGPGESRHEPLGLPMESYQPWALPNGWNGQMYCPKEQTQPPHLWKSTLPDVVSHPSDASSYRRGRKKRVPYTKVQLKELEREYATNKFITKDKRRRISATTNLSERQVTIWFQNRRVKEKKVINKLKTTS
Structure (SMILES),composite z-score [1],composite z-score (XIP peptide (Xip251-270)),z-score [2],z-score [3],z-score [4],z-score [5]
COc1cc2c(cc1O)C=[N+](Cc1sc3ccccc3c1Cl)CC2,0.669 (inactive),0.133,-1.84,-5.22 (inactive),0.399 (inactive),0.9 (inactive)
CCOC(=O)C[C@H]1[C@H](OC(=O)c2ccc(C(=O)c3ccccc3)cc2)[C@@H](NC(=O)c2ccc(-c3ccccc3)cc2)c2cc(OCCCO)ccc2N1C(=O)Cc1ccc(OC)cc1,-0.555 (inactive),-0.187,-0.75,-1.41 (inactive),0.0183 (inactive),0.25 (inactive)
CCOC(=O)C1=C[C@@H](C(C)(C)C)N(S(=O)(=O)c2ccc(C)cc2)[C@H]1c1cccc2ccccc12,-0.247 (inactive),0.236,-1.93,0.961 (inactive),0.721 (inactive),0.521 (inactive)
C=CC[C@@H](OC(=O)Nc1ccc(SC)cc1)c1ccc(O)c(F)c1,0.452 (inactive),0.257,-0.671,-1.19 (inactive),-0.12 (inactive),0.539 (inactive)
C=CCC(OC(C)=O)[C@@H]1[C@@H](N(Cc2cccc3ccccc23)C(=O)Cc2ccc(F)cc2)c2cc(OCCCO)ccc2N1C(=O)c1ccc2ccccc2c1 (stereo partly specified),-1.12 (inactive),-0.277,-1.85,-1.39 (inactive),-0.457 (inactive),-0.395 (inactive)
COC(=O)C1=CC(CCCO)=CC(c2cccs2)N(Cc2cccc(OC(F)(F)F)c2)C=C1C(=O)OC (stereo unspecified),0.348 (inactive),0.706,-1.78,-7.24 (inactive),0.128 (inactive),0.39 (inactive)
COCCOC(=O)N1C(=O)[C@@]2(c3cc(C#CC4=CCCCC4)ccc31)[C@H](c1ccccc1OCCO)N1[C@H](c3ccccc3)[C@H](c3ccccc3)OC(=O)[C@H]1[C@@H]2C(=O)NC[C@H](O)c1ccccc1,1.57 (inactive),0.742,-1.93,0.449 (inactive),0.0064 (inactive),-0.175 (inactive)
CCCCCN1CC=CC23O[C@@H]4C=CCCOC(=O)C4[C@H]2C(=O)N(CCCCCCO)[C@@H]3C1=O (stereo partly specified),0.592 (inactive),-0.199,-0.103,-4.59 (inactive),-0.0991 (inactive),0.155 (inactive)
Cc1ccc(S[C@]2(C(=O)O)CC(=O)N(C3CCCCC3)[C@@H]2c2ccc(CO)cc2I)cc1,2.84 (inactive),0.526,-0.348,-5.25 (inactive),0.542 (inactive),0.675 (inactive)
C[C@@H]1NC(=O)[C@@H](Cc2ccccc2)NC(=O)[C@@]23C(=O)N[C@@H](Cc4ccccc4)C2[C@H](C)[C@@]2(C)O[C@H]2C3/C=C/C/C=C\CNC1=O (stereo partly specified),-0.274 (inactive),0.711,-0.132,-6.78 (inactive),-0.115 (inactive),-0.328 (inactive)
CCCCCCCCCCC(O)C1C=CC2C(=O)N(c3ccccc3)C(=O)C2N1Nc1ccc(C#N)cc1 (stereo unspecified),1.53 (inactive),0.419,-0.562,-1.23 (inactive),0.0905 (inactive),0.15 (inactive)
CC(c1ccccc1)C(O)C1C=CC2C(=O)N(C)C(=O)C2N1Nc1ccccc1 (stereo unspecified),0.255 (inactive),0.726,0.139,-3.9 (inactive),0.378 (inactive),-0.484 (inactive)
O=C(O)[C@@H]1C[C@@H]2C(=O)N3CCC[C@H]3C(=O)N2[C@@H]1c1ccc(O)cc1,0.543 (inactive),0.906,-1.37,1.66 (inactive),0.959 (inactive),1.08 (inactive)
C=CCC(OC(C)=O)[C@@H]1[C@@H](N(Cc2ccc(-c3cccc(C(F)(F)F)c3)o2)C(=O)c2ccc(-c3ccccc3)cc2)c2cc(OCCCO)ccc2N1C(=O)Cc1ccc2ccccc2c1 (stereo partly specified),-0.186 (inactive),-0.738,-0.694,-1.1 (inactive),0.345 (inactive),0.291 (inactive)
O=C1[C@H]2C=C(I)[C@H](C[C@@H]2OCCOCCO)[C@@]12CO2,0.0014 (inactive),-0.0714,0.79,0.122 (inactive),0.363 (inactive),0.401 (inactive)
CCC#CCN(Cc1ccccc1Br)[C@H](/C=C/C1CC1)[C@@H](O)Cc1ccccc1,-0.243 (inactive),0.0059,-3.17,-0.634 (inactive),-0.887 (inactive),-0.875 (inactive)
CCOC(=O)C[C@H]1[C@H](OC(=O)Cc2ccc3c(c2)OCO3)[C@@H](NC(=O)C2CCCCC2)c2cc(OCCCO)ccc2N1C(=O)c1ccccc1,-0.137 (inactive),0.514,-0.201,-3.57 (inactive),-0.296 (inactive),-0.176 (inactive)
O=C1C[C@]2(c3ccc([N+](=O)[O-])cc3)C(=O)N(C3CC3)c3cc(CO)ccc3[C@H]2N1CC12CC3CC(CC(C3)C1)C2,0.196 (inactive),0.463,-1.38,-0.902 (inactive),-0.0994 (inactive),-0.497 (inactive)
C=CCN1Cc2ccccc2[C@@H]2OC(c3ccc(OCCCO)cc3)=N[C@]2(CC=C)C1=O,0.887 (inactive),0.794,-2.08,-1.62 (inactive),-0.675 (inactive),-1.39 (inactive)
COC(=O)[C@@]1(Cc2ccccc2)[C@H]2c3cc(C(=O)N(C)C)n(Cc4ccc(C)o4)c3C[C@H]2CN1C(=O)c1ccccc1,0.681 (inactive),-0.523,-1.81,0.0385 (inactive),1.19 (inactive),0.841 (inactive)
OCCCC1=CC(c2ccc(CN3CCCC3)cc2)N(Cc2cc3c(cc2Br)OCO3)CC1 (stereo unspecified),-0.265 (inactive),-0.3,-3.05,-2.68 (inactive),0.905 (inactive),0.629 (inactive)
CC(C)(C)OC(=O)CC[C@@]1(C(=O)NCC(O)CO)N=C(c2ccc(OCCCO)cc2)O[C@@H]1c1ccccc1CN=[N+]=[N-] (stereo partly specified),-0.246 (inactive),0.57,-0.711,-5.44 (inactive),0.436 (inactive),0.71 (inactive)
CCCC[C@@H]1C[C@H]1[C@@H](NC(=O)c1cccs1)c1ccccc1C(F)(F)F,0.269 (inactive),0.305,-1.27,0.322 (inactive),-0.0139 (inactive),0.364 (inactive)
CCCN1C(=O)[C@@]2(Cc3ccccc31)N=C(c1ccc(OCCCO)cc1)O[C@H]2c1ccccc1,0.468 (inactive),0.828,-1.65,-6.04 (inactive),-0.0494 (inactive),0.365 (inactive)
C=C(COC)/C(=C/C[C@H](OC(=O)c1ccncc1)c1ccc(CO)o1)c1cnc2ccccc2c1,1.02 (inactive),0.447,0.834,-5.63 (inactive),-0.429 (inactive),-0.442 (inactive)
[N-]=[N+]=NCc1ccccc1C[C@@]1(C(N)=O)N=C(c2ccc(OCCCO)cc2)O[C@@H]1c1ccccc1,0.755 (inactive),0.237,-1.83,-5.03 (inactive),0.107 (inactive),0.221 (inactive)
